# Measured values published in PubChem BioAssay AID485346 (Sanford-Burnham Center for Chemical Genomics, 2010).
# The campaign covered roughly 330,000 compounds. About 10,000 (3%) were called active.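 Rule for the calls: active = inhibition of at least 50% at 8 µM in the primary screen; inactive = the rest.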 Many of the other results were omitted from the sample, so actives are more common in it than they were.
# Molecular target: Protein Mdm4 (Homo sapiens) + E3 ubiquitin-protein ligase Mdm2 (Homo sapiens) (UniProt O15151+Q00987)
# Sequence (O15151 whole entry, looked up): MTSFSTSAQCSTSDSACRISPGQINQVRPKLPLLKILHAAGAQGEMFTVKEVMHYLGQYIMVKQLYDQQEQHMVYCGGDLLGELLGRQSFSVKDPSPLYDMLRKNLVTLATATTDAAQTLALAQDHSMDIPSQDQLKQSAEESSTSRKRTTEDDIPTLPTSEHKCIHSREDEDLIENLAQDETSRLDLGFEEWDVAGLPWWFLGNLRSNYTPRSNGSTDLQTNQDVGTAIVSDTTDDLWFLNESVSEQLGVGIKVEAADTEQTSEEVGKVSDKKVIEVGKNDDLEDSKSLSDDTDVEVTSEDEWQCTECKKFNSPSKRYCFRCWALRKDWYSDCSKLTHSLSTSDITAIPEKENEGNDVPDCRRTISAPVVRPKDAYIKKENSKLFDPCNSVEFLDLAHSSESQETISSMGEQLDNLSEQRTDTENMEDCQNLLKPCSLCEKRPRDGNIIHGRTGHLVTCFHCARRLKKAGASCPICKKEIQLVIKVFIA
# Sequence (Q00987 whole entry, looked up): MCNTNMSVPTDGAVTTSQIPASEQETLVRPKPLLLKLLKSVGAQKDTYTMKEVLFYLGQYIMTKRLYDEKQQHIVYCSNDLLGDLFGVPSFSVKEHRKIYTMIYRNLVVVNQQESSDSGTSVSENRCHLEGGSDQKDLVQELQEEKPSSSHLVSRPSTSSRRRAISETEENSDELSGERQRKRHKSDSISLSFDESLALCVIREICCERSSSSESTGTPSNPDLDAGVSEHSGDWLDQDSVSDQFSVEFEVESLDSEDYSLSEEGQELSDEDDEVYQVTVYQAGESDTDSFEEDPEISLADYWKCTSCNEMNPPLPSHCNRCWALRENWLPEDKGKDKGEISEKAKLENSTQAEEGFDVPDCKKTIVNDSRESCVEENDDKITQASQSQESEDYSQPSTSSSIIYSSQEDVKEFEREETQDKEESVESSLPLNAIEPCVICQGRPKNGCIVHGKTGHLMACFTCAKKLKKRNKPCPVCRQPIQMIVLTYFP
# Assay: inhibitors of human Mdm2-MdmX association, primary screen, cell-based, luminescence, split luciferase, SaOS-2, uHTS (AID 485346)
# Conditions: SaOS-2 split-luciferase Mdm2/MdmX complementation, at 8 µM, hits give high values
row,Structure (SMILES),inhibition
1,O=C(NCCS(=O)(=O)N1CCN(c2ccc(F)cc2)CC1)c1ccc2c(c1)OCO2,7.26% (inactive)
2,CCc1nnc(NC(=O)CCC(=O)N2CCN(c3cc(C)ccc3C)CC2)s1,13.7% (inactive)
3,COCCCNC(=S)NC(=O)c1ccccc1,-18.2% (inactive)
4,O=c1c2ccccc2nc(N/N=C/c2ccccc2)n1O,-0.971% (inactive)
5,O=C(Cn1c2[n+](c3ccc(C(F)(F)F)cc31)CCCCC2)Nc1c(F)cccc1F,13% (inactive)
6,CCN(C(=O)Cc1c(C(=O)O)n(CC)c2ccccc12)c1ccccc1C,13.2% (inactive)
7,CC[C@@H]1CCCCc2ccccc2[C@@H](C(=O)C[C@H](O)CC(C)=O)OC1=O,33% (inactive)
8,CCCCCCCCCCOC(=O)Cn1c(COc2ccc(C)cc2)[n+](C)c2ccccc21,91.9% (active)
9,Cc1cccc2cc(CN(Cc3cccs3)C(=S)NCc3ccco3)c(=O)[nH]c12,19.1% (inactive)
10,Cc1cc(C(=O)NNC(=O)c2ccccc2O)c(C)o1,30% (inactive)
11,Cc1cccc(C(=O)N2CCCC(Nc3ccc(C(C)C)cc3)C2)n1 (stereo unspecified),-5.26% (inactive)
12,COc1ccc(C(=O)OCC(=O)N2CC(=O)Nc3ccccc32)cc1Br,-3.51% (inactive)
13,CC(=O)OCCC(C)C,9.67% (inactive)
14,CNC(=O)NC(=O)C(OC(=O)c1cccc(S(=O)(=O)N2CCCCC2)c1)c1ccccc1 (stereo unspecified),-21.4% (inactive)
15,Cc1cccc(OC(C)C(=O)N2CCc3ccccc3C2)c1 (stereo unspecified),-5.47% (inactive)
16,CCN(CC)CCC(c1cc(OC)c(OC)c(OC)c1)c1c(OC)cc(OC)c2c(-c3ccccc3)cc(=O)oc12 (stereo unspecified),62.7% (active)
17,CN1CCN(S(=O)(=O)c2ccc(N3CCN(c4ccccc4O)CC3)c([N+](=O)[O-])c2)CC1,2.63% (inactive)
18,N#Cc1c(N)nc2c(c1N)CC(C(F)(F)F)O2 (stereo unspecified),9.73% (inactive)
19,Cc1cccc(-n2c(C)cc(/C=N\NC(=O)c3cccs3)c2C)c1,67.2% (active)
20,COC(=O)c1sc(SC)c(S(=O)(=O)C(C)C)c1N/N=C(\C#N)S(=O)(=O)c1ccccn1,9.73% (inactive)
21,CCOC(=O)N1CCN(C(=O)c2ccc(S(=O)(=O)Nc3cccc(C(F)(F)F)c3)cc2)CC1,5.75% (inactive)
22,Cc1ccc(Cn2c(=N)c(S(=O)(=O)c3ccc(C)cc3)cc3c(=O)n4ccccc4nc32)cc1,21.6% (inactive)
23,Cc1oc2c(c1C(=O)N1CCOCC1)C(=O)c1ccccc1C2=O,53.6% (active)
24,COCn1c(C(O)c2ccccc2)cc2ccccc21 (stereo unspecified),-4.01% (inactive)
25,CCN1C(=O)[C@@H]2[C@@H](c3ccc(-c4ccc(OC)cc4)c(OC)c3)N3CCC[C@@]3(C(=O)OC)[C@@H]2C1=O,28.1% (inactive)
26,COc1ccc(-c2c(NC(=O)c3ccco3)oc3ccc(Cl)cc3c2=O)cc1,-18.1% (inactive)

row,Structure (SMILES),inhibition
1,O=C1CCC[C@@H]2CC(N3CCCCC3)C[C@@H]3CCN1[C@H]23 (stereo partly specified),-0.366% (inactive)
2,Cc1cccc(N2Cc3ccccc3C2=NC(=O)c2ccc(Cl)nc2)c1,1.07% (inactive)
3,CC(=O)Nc1ccc(S(=O)(=O)NCC(=O)OCc2cc(=O)oc3ccc4ccccc4c23)cc1,-8.78% (inactive)
4,CCN(C(=O)COC(=O)c1c(NC(C)=O)sc(C)c1C)C1CCS(=O)(=O)C1 (stereo unspecified),13.7% (inactive)
5,O=C(Nc1cc(C(F)(F)F)ccc1Cl)C(=O)N1CCCCC1,4.88% (inactive)
6,CCOC(=O)C1CCN(C(=O)c2ccccc2N(C)S(=O)(=O)c2ccccc2)CC1,-12.4% (inactive)
7,CC(C(=O)N1CCN(c2ccccc2F)CC1)c1ccc([N+](=O)[O-])cc1 (stereo unspecified),-3.99% (inactive)
8,COc1ccc2cc(C3=CC(=O)C[C@H](c4ccc5c(c4)OCO5)C3)ccc2c1,3.41% (inactive)
9,CN1CCN(CCCNC(=O)c2ccc(/C=C3\Oc4ccccc4N(Cc4ccc(Cl)cc4)C3=O)cc2)CC1,99.3% (active)
10,O=C(/C=C/c1ccc(Cl)cc1)Nc1ccc(S(=O)(=O)Nc2ncccn2)cc1,0.48% (inactive)
11,Cc1c(C(=O)Nc2cccc(Cl)c2)cn2c(nc3ccccc32)c1C#N,60.3% (active)
12,CC1CCC(N2CC(=O)N(Cc3ccc4c(c3)OCO4)C(c3ccc(F)cc3)C2=O)CC1 (stereo unspecified),-7.03% (inactive)
13,Cc1[nH]n(C(N)=S)c(=O)c1N=Nc1ccc(Cl)cc1Cl,-31.8% (inactive)
14,CCOc1ccc(CN2CCC(n3nccc3NC(=O)C3CC3)CC2)cc1CO,20% (inactive)
15,O=C(O)CN(Cc1ccco1)S(=O)(=O)c1ccc(F)cc1,-22% (inactive)
16,Cc1ccc(C(=O)C(=S)N2CCOCC2)cc1,10.1% (inactive)
17,COc1ccccc1C1=CC(=O)C[C@H](c2ccc(F)cc2)C1,-0.761% (inactive)
18,Cc1cccc(C(=O)Nc2ccccc2-c2nnn(CC(=O)Nc3ccc4c(c3)OCCO4)n2)c1,15.2% (inactive)
19,O=C(Cn1cnc2c(nnn2Cc2ccc(F)cc2)c1=O)NCc1ccc2c(c1)OCO2,7.94% (inactive)
20,CC(NC(=O)Nc1ccccc1)C(c1cccs1)N1CCN(c2ccccc2)CC1 (stereo unspecified),58.6% (active)
21,CC(C)CN(CC(C)C)CC(O)CN(c1ccccc1)S(=O)(=O)c1ccccc1[N+](=O)[O-] (stereo unspecified),31.5% (inactive)
22,Cc1ccc(C(C)C)cc1OCC(=O)Nc1ccccc1N1CCCC1,28.7% (inactive)
23,CCc1ccc(NC(=O)N2CCc3ccccc3C2)cc1,-51.8% (inactive)
24,COc1ccc(/C=C/c2noc(-c3ccccc3OC(C)=O)n2)cc1,-61.9% (inactive)
25,CCOc1cnc(C(=O)NNC(=O)c2ccccc2Br)o1,-14.2% (inactive)
